Bioassay records: PubChem BioAssay, National Center for Advancing Translational Sciences (NCATS)
Hits are enriched below; roughly 21% of the tested compounds scored in any of these assays.
Shiga toxin inh: A qHTS for Small Molecule Inhibitors of Shiga Toxin; Vero cells, Shiga toxin protein synthesis inhibition reporter; inhibition, % at 38.7 µM; hit rate 9.2% among 290,000; AID 2315, 2010; in the data active = inhibition mostly above about 28%, no sharp cut-off; inactive = mostly below about 43%
NS1 inh: qHTS Assay for Inhibitors of Influenza NS1 Protein Function. Potency, µM (titrated, usually from 46.1 µM). hit rate 0.4% among 270,000; also: actives are rising curves; nearly all actives have a fitted effect of over 50% in size
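S. cerevisiae expressing influenza A NS1, grown in glucose, washed, then diluted 1:100 into pH 6.0 -URA galactose medium with 23 nl compound. Growth recovery read as OD600; NS1-free strain serves as control.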
SARS PLpro yeast: qHTS of Yeast-based Assay for SARS-CoV PLP; S. cerevisiae expressing SARS-CoV PLpro, growth rescue; Potency, µM (titrated, usually from 32.9 µM), usual class: activators; hit rate 0.19% among 330,000; also: nearly all actives have a fitted effect of over 55% in size
Pf growth 96h: Primary qHTS for delayed death inhibitors of the malarial parasite plastid, 96 hour incubation. P. falciparum luciferase reporter growth, 96 h. Potency, µM (highest dose often 28.7 µM), usual class: inhibitors. hit rate 6.9% among 320,000. AID 504834, 2011; active = well fitted inhibition curve with a large enough effect; inconclusive = small, poorly fitted or top-dose-only effect, or another doubt; inactive = no such curve, though single readings can be large or run the other way
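P. falciparum expressing integrated firefly luciferase grown in erythrocytes (2% hematocrit, 0.05% parasitemia final) with compounds for 96 hours at 37 C, 5% CO2. Growth inhibition read as loss of luminescence after adding luciferase detection reagent.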
Cycloheximide cs: Cycloheximide Counterscreen for Small Molecule Inhibitors of Shiga Toxin | cell reporter, cycloheximide protein synthesis inhibition counterscreen | max response, % | hit rate 12% among 300,000 | AID 2314, 2010; in the data active = max response mostly above about 13%, no sharp cut-off; inactive = mostly below about 14%; also: read at 38.3 µM for the half of the compounds with a filed dose
Pf growth 48h: Primary qHTS for delayed death inhibitors of the malarial parasite plastid, 48 hour incubation | P. falciparum luciferase growth in erythrocytes, 48 h | Potency, µM (titrated, usually from 28.7 µM), actives largely listed as inhibitors | hit rate 5.9% among 310,000 | AID 504832, 2011; active = well fitted inhibition curve with a large enough effect; inconclusive = small, poorly fitted or top-dose-only effect, or another doubt; inactive = no such curve, though single readings can be large or run the other way
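In quantitative HTS format, infected erythrocytes bearing luciferase-reporter parasites were treated for a single generation at 37 C. Luminescence after adding detection reagent served as the growth measure.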
A number is an active result; – = inactive; ? = inconclusive; · = not tested or not shown; + = active, no number; [ ] = remark or other dose. Unless noted, calls follow the shape of the full dose curve.

SMILES	Shiga toxin inh	NS1 inh	SARS PLpro yeast	Pf growth 96h	Cycloheximide cs	Pf growth 48h
COc1ccc(OC)c(Nc2nc(-c3sc(NC(=O)CC(C)C)nc3C)cs2)c1	–	–	–	10µM	–	6.6µM
O=C(CSc1nnc(-c2cccnc2)o1)Oc1ccccc1	–	–	–	–	–	–
O=C(c1ccc(Br)o1)N1N=C(c2ccc(Cl)cc2)CC1c1ccco1 (stereo unspecified)	–	–	–	9.3µM	–	?
CC(=O)c1ccc(NC(=O)c2cc(CC(C)C)on2)cc1	+	–	–	–	18	–
CC1CCN(C(=O)c2ccc3c(c2)OCO3)CC1	–	?	–	13µM	–	–
CSc1nc(S(=O)(=O)c2ccccc2)c(Cl)s1	–	–	–	–[1.15 µM]	–	?
CN(C)CCNCc1ccc(OC2CCCC2)cc1	–	–	–	9.3µM	–	·
CCOc1ccccc1C(C(=O)NC1CCCC1)N(Cc1ccco1)C(=O)CNC(=O)c1ccco1 (stereo unspecified)	–	–	–	?	12	8.3µM
Cc1cc(C)cc(NC(=O)CSc2nnc(CNC(=O)c3cccs3)o2)c1	–	–	–	–	–	–
COc1ccc(/C=C2\SC(=S)N(CCC(=O)NC3CCCC3)C2=O)cc1OC	–	–	–	?	–	–
O=C(Nc1ccccc1)Nc1ccc(C(=O)N2CCOCC2)cc1	62	–	–	–	46	–
CN(C(=O)/C=C/c1ccco1)c1ccccc1C(=O)O	–	·	–	–	–	–
CCN(CC)S(=O)(=O)c1cccc(-c2cn3cc(C)ccc3n2)c1	98	–	–	·	66	–
Cc1ccc(S(=O)(=O)N2C(=O)CCC2C(=O)O/N=C(\N)c2ccc([N+](=O)[O-])cc2)cc1 (stereo unspecified)	–	–	–	–	–	–
COc1cccc(C(=O)NCCS(=O)(=O)NCc2ccc(Cl)cc2)c1	·	·	–	–	·	–
CN(CC(=O)Nc1ccc(Cl)cc1)C(=O)c1sccc1-c1ccccc1	·	·	–	?	·	–
O=C(O)c1cc(N/N=C/c2cccs2)ccc1Cl	95	–	–	–	49	–
CCCN(C(=O)c1cc2c(s1)CCC2)c1c(N)n(Cc2ccccc2)c(=O)[nH]c1=O	–	–	–	–	–	–
COc1ccccc1NC(=O)/C(=C\c1cccnc1)NC(=O)c1ccc(C)cc1	–	–	–	10µM	–	–
CCOc1cc(N2CCOCC2)c(OCC)cc1NC(=O)Cc1ccccc1OC	–	–	–	7.4µM	–	?
O=C(Nc1cccc(S(=O)(=O)N2CCOCC2)c1)[C@@H]1CCCN1S(=O)(=O)c1ccc(Cl)cc1	–	–	–	1.9µM	–	?
COc1ccc(/C=N/NC(=O)c2ccn[nH]2)cc1COc1ccc(F)cc1	–	–	–	–	20.6	?
COc1ccc(-c2cc(C(=O)Nc3cccnc3Cl)no2)cc1OC	–	–	–	?	–	–
COc1ccc(CCN(C)c2ccc(S(=O)(=O)N3CCCC3)cc2[N+](=O)[O-])cc1OC	–	–	–	–	–	?
COc1cccc(CN2CCCC(CNC(=O)c3ccc(F)cc3)C2)c1OC (stereo unspecified)	–	–	–	–	–	–
SMILES	Shiga toxin inh	NS1 inh	SARS PLpro yeast	Pf growth 96h	Cycloheximide cs	Pf growth 48h
COc1ccc(-c2cnn(-c3ccccc3)c2N)cc1OC	–	–	–	–	–	–
CC(C)NC(=O)CSc1nc(-c2ccccc2)cs1	88.7	·	–	–	25.9	–
Cc1cccc(-n2c(SCC(=O)NC3CCCC3)nnc2-c2ccoc2C)c1	–	–	–	–	–	13µM
C/C=C(/C)C(=O)O[C@@H]1c2c(ccc3ccc(=O)oc23)OC(C)(C)[C@@H]1OC(=O)/C(C)=C\C	–	–	–	6.6µM	–	6.6µM
Cc1ccc(N(Cc2ccccc2)C(=O)c2cc(S(=O)(=O)N3CCOCC3)ccc2C)cc1	·	·	–	?	·	10.4µM
O=c1c2c(-c3cccs3)csc2ncn1-c1ccccc1	–	–[9.22 µM]	–	12µM	–	–
CC(=O)N1N=C(c2ccccc2O)CC1c1cccs1 (stereo unspecified)	–	–	–	–	–	–
COc1ccc(NC(=O)C(=O)NCCN2CCN(C(=O)c3ccco3)CC2)cc1	–	·	–	0.928µM	–	–
CN(C)c1ccc(NC(=O)CN2C(=O)c3ccccc3C2=O)cc1	·	–	–	–	–	–
